The source of these data is PubChem BioAssay (NCI).

Compounds without any hit were thinned out: in the full panel of roughly 83,000, 20% have a hit.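 Cell lines were cultured in 96-well plates, exposed to a single compound concentration, and assessed for percent growth 48 hours later.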 Values without a mark were called inactive. Activity calls are given as the source filed them. The calls were made as follows: active = growth percent below 10; inactive = the rest.

Some test systems named below: NCI-H23 lung; NCI-H226 lung; NCI-H322M lung; HOP-62 NSCLC; NCI-H460 lung; NCI-H522 lung; A549/ATCC NSCLC; 786-0 renal; COLO 205 colon; DU-145 prostate; K-562 leukemia; MALME-3M melanoma; MDA-MB-231 breast; RXF 393 renal; SF-268 CNS; SF-295 CNS; SF-539 CNS; UACC-257 melanoma; M14 melanoma.
Common to all, as to test: NCI-60 one-dose screen, 48 h (100 = growth as untreated, 0 = no growth, -100 = all killed)
What all share (conditions): 10 µM unless noted

`COc1cc2ncnc(Nc3ccc(S(=O)(=O)Nc4cc(C)on4)cc3)c2cc1OCCCN1CCN(c2ccc([N+](=O)[O-])cc2)CC1`: the growth in the assay with NCI-H23 lung was 103%; in the assay with NCI-H226 lung it was 107%; with NCI-H322M lung, 103%; in the assay with HOP-62 NSCLC, 106%; in the assay with NCI-H460 lung, 110%; with NCI-H522 lung, 94.7%. Also, the growth is 106% in the assay with A549/ATCC NSCLC; 109% in the assay with 786-0 renal; 105% in the assay on COLO 205 colon; 112% with DU-145 prostate; 120% in the assay with K-562 leukemia; 104% in the assay with MALME-3M melanoma. Besides, the growth was 97.9% in the assay on MDA-MB-231 breast; 115% with RXF 393 renal; 102% with SF-268 CNS; 109% in the assay with SF-295 CNS; 102% in the assay with SF-539 CNS; 107% in the assay on UACC-257 melanoma. Moreover, the growth in the assay on M14 melanoma is 98.4%.

Regarding `CN1C(=O)C(C(=O)/C=C/c2ccccc2C(=O)O)C(=O)N(C)C1=O`, the growth with NCI-H23 lung was 95.1%; in the assay on NCI-H226 lung, 99.5%; in the assay with NCI-H322M lung it was 99.1%; with HOP-62 NSCLC, 91.3%; with NCI-H460 lung, 104%; with NCI-H522 lung, 90.5%. The growth in the assay with A549/ATCC NSCLC is 97.4%; in the assay with 786-0 renal, 94.7%; in the assay with COLO 205 colon, 114%; with DU-145 prostate, 111%; in the assay with K-562 leukemia, 90.1%; with MALME-3M melanoma, 103%. Further, the growth with MDA-MB-231 breast is 109%; in the assay with RXF 393 renal, 118%; in the assay with SF-268 CNS, 100%; in the assay with SF-295 CNS, 98.4%; in the assay on SF-539 CNS it was 104%; in the assay on UACC-257 melanoma, 93.3%. For the same molecule, the growth in the assay with M14 melanoma was 99%.

Turning to `O=c1oc2ccccc2cc1-c1cc(-c2ccc(-c3cc(-c4cc5ccccc5oc4=O)nc(-c4cc5ccccc5oc4=O)c3)cc2)cc(-c2cc3ccccc3oc2=O)n1`, the growth in the assay with NCI-H23 lung is 98.5%; in the assay with NCI-H226 lung it was 97.8%; in the assay with NCI-H322M lung, 108%; in the assay with HOP-62 NSCLC, 93.3%; with NCI-H460 lung, 106%; with NCI-H522 lung it was 97%. Besides, the growth in the assay with A549/ATCC NSCLC was 101%; in the assay on 786-0 renal, 107%; in the assay on COLO 205 colon, 103%; in the assay on DU-145 prostate it was 107%; in the assay on K-562 leukemia, 94.8%; in the assay with MALME-3M melanoma, 98.3%. The growth in the assay with MDA-MB-231 breast was 94.4%; with RXF 393 renal it was 118%; in the assay on SF-268 CNS it was 104%; in the assay with SF-295 CNS, 111%; in the assay on SF-539 CNS it was 93.2%; with UACC-257 melanoma, 103%. Moreover, the growth in the assay with M14 melanoma was 103%.

Turning to `CCCCOc1nc2ccc(C)cc2cc1/C=C/C(=O)/C=C(O)/C=C/c1cc2cc(C)ccc2nc1OCCCC`, the growth with NCI-H23 lung is 92%; with NCI-H226 lung it was 102%; with NCI-H322M lung, 92%; in the assay on HOP-62 NSCLC, 87.3%; in the assay with NCI-H460 lung it was 106%; in the assay on NCI-H522 lung, 85%. The growth was 91.7% in the assay with A549/ATCC NSCLC; 96.5% in the assay on 786-0 renal; 114% in the assay with COLO 205 colon; 112% in the assay on DU-145 prostate; 99.2% in the assay on K-562 leukemia; 118% in the assay with MALME-3M melanoma. Besides, the growth in the assay with MDA-MB-231 breast is 103%; in the assay on RXF 393 renal, 108%; with SF-268 CNS, 103%; in the assay on SF-295 CNS it was 101%; in the assay on SF-539 CNS, 103%; in the assay with UACC-257 melanoma it was 89.4%. In addition, the growth in the assay on M14 melanoma was 98.4%.

As to `COc1cc(C2CC(c3ccc(Cl)cc3)=NN2C(C)=O)ccc1Oc1nc2c(c(=O)n(C)c(=O)n2C)n1C` (configuration not stated), the growth in the assay on NCI-H23 lung was 84.2%; with NCI-H226 lung, 76.8%; in the assay on NCI-H322M lung, 72.9%; with HOP-62 NSCLC, 98.7%; in the assay with NCI-H460 lung it was 88.1%; in the assay with NCI-H522 lung it was 92.5%. In addition, the growth in the assay with A549/ATCC NSCLC is 59.7%; with 786-0 renal it was 111%; in the assay with COLO 205 colon it was 102%; with DU-145 prostate, 65.2%; in the assay with K-562 leukemia, 101%; in the assay on MALME-3M melanoma it was 100%. The growth in the assay with MDA-MB-231 breast is 85.8%; with RXF 393 renal, 86.8%; in the assay with SF-268 CNS it was 56.8%; with SF-295 CNS it was 62.6%; in the assay with SF-539 CNS it was 102%; in the assay on UACC-257 melanoma, -8% (active). Moreover, the growth in the assay with M14 melanoma is 67.8%.

As for `COc1cc(CN2CCC(N3CCCC3=O)c3ccccc32)cc(OC)c1OC` (configuration not stated), the growth in the assay with NCI-H23 lung was 63%; in the assay on NCI-H226 lung it was 85.9%; with NCI-H322M lung it was 87.9%; in the assay on HOP-62 NSCLC it was 95.5%; in the assay on NCI-H460 lung, 89.4%; with NCI-H522 lung, 55.3%. Besides, the growth is 80.7% with A549/ATCC NSCLC; 80.4% in the assay with 786-0 renal; 106% in the assay with COLO 205 colon; 108% in the assay on DU-145 prostate; 46% in the assay with K-562 leukemia; 71.9% in the assay with MALME-3M melanoma. For the same molecule, the growth in the assay on MDA-MB-231 breast is 90.4%; with RXF 393 renal it was 112%; with SF-268 CNS, 91.6%; in the assay on SF-295 CNS it was 79.3%; with SF-539 CNS, 93.7%; with UACC-257 melanoma it was 72.2%. In the assay on M14 melanoma, the growth was 92.9%.

In the case of `COc1cc2ncnc(Nc3ccc(S(=O)(=O)Nc4nccs4)cc3)c2cc1OCCCN1CCOCC1`, the growth in the assay with NCI-H23 lung was 104%; in the assay on NCI-H226 lung, 99.7%; in the assay on NCI-H322M lung, 102%; in the assay on HOP-62 NSCLC, 93.3%; in the assay on NCI-H460 lung it was 105%; in the assay on NCI-H522 lung, 88.6%. For the same molecule, the growth in the assay with A549/ATCC NSCLC is 103%; in the assay with 786-0 renal it was 108%; in the assay with COLO 205 colon, 103%; in the assay on DU-145 prostate it was 110%; with K-562 leukemia it was 106%; with MALME-3M melanoma it was 99.8%. The growth in the assay on MDA-MB-231 breast is 99.2%; with RXF 393 renal, 111%; in the assay on SF-268 CNS, 98.3%; in the assay with SF-295 CNS, 108%; with SF-539 CNS, 98.6%; in the assay with UACC-257 melanoma it was 101%. For the same molecule, in the assay with M14 melanoma, the growth is 107%.

On to `O=C(c1ccccc1)c1cccc(C(Br)Br)c1`, for which the growth in the assay with NCI-H23 lung is 92.8%; with NCI-H226 lung, 101%; with NCI-H322M lung, 95.1%; in the assay on HOP-62 NSCLC, 86.7%; with NCI-H460 lung, 66.4%; in the assay with NCI-H522 lung, 66%. For the same molecule, the growth with A549/ATCC NSCLC was 86.9%; in the assay on 786-0 renal, 100%; with COLO 205 colon it was 96.6%; in the assay with DU-145 prostate it was 93.7%; in the assay with K-562 leukemia, 46.4%; in the assay on MALME-3M melanoma it was 88.9%. Also, the growth was 103% in the assay with MDA-MB-231 breast; 95.7% with RXF 393 renal; 95.5% in the assay with SF-268 CNS; 76.2% in the assay with SF-295 CNS; 95.2% with SF-539 CNS; 105% in the assay with UACC-257 melanoma. The growth in the assay on M14 melanoma is 72.1%.
